# Shown are actives, neighbours in structure and some others; about 19% of the full set was active somewhere.
# HT1080-NT tox = kills 2HG-producing HT-1080-NT fibrosarcoma cells; HT-1080-NT fibrosarcoma viability, CellTiter-Glo ATP luminescence, 48 h; Potency, µM (top dose mostly 46.1 µM), usual class: cytotoxic; 360,000 tested, 1.6% active;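 note: NT is the 2HG producing partner of a matched IDH1 knockdown line; nearly all actives have a fitted effect of over 55% in size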
#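 HT-1080-NT fibrosarcoma cells (2HG-overproducing), 750 cells/well in RPMI with 5% FBS, dosed after 2 h and incubated 48 h at 37C. CellTiter-Glo luminescence normalized to DMSO and no-cell wells; concentration-response curves fitted and classed.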
# TDP1 cell noCPT = qHTS for Inhibitors of human tyrosyl-DNA phosphodiesterase 1 (TDP1): qHTS in cells in absence of CPT. DT40 Tdp1-/- hTDP1 cells, no CPT, ATP luminescence, 48 h. Potency, µM (doses to about 46.2 µM), hits mostly inhibitors. 420,000 tested, 15% active; note: nearly all actives have a fitted effect of over 55% in size
#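 Growth of hTDP1-complemented DT40 Tdp1-knockout cells is measured by ATP luminescence after at least 48 hr compound exposure at 37 °C, with DMSO substituting for the 20 nM CPT used in the parallel screen.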
# HT1080 IDH1KD tx = kills HT-1080 cells with IDH1 knockdown; 360,000 tested, 2% active; AID 686971; Potency, µM (top dose mostly 46.1 µM), usual class: cytotoxic; HT-1080 IDH1 knockdown viability, ATP luminescence, 48 h
#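 Cytotoxicity counter-line: IDH1KD HT-1080, 48 h, CellTiter-Glo. Curves classed by r2, magnitude and activity.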
# IL-1B inflam inh = inhibitors of inflammasome signaling (IL-1 beta secretion); THP-1 LPS/ATP IL-1B secretion, AlphaLISA, 16 h; hits give low values; activity change, % at 57.5 µM; 360,000 tested, 4.7% active; AID 743279; in the data active = activity change below about -50%; inconclusive = mostly about -30% to -49%
#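 Secreted IL-1B measured by AlphaLISA bead assay after 16 h compound exposure of THP-1 cells; compounds (final up to 57.5 uM) added 1 h before LPS (250 ng/mL) and ATP (1.25 mM) stimulation; lower signal means less secretion.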
# DT40 TDP1 CPT = growth inhibition of DT40 Tdp1-/-;hTDP1 cells with camptothecin (screen for TDP1 inhibitors). 420,000 tested, 12% active. Potency, µM (titrated, usually from 46.2 µM), usual class: inhibitors. chicken DT40 Tdp1-/-;hTDP1 cells + 20 nM CPT, ATP luminescence, 48 h; note: nearly all actives have a fitted effect of over 55% in size
#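 Chicken DT40 Tdp1-/- cells complemented with human TDP1, 400 cells/well, exposed to compounds plus 20 nM camptothecin for at least 48 h at 37 C; viability read as ATP content by CellTiter-Glo luminescence.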
# Hits are given with their value; 0 = inactive; ? = inconclusive; - = not tested or not shown; [ ] = dose if it differs, or a comment. Unless noted, calls come from the whole dose curve; as a rule, active = well fitted curve in the direction sought with a large enough effect; inconclusive = small, poorly fitted or top-dose-only effect, or another doubt; inactive = no such curve, though single readings can be large; an effect the other way counts as inactive or inconclusive.
SMILES,HT1080-NT tox,TDP1 cell noCPT,HT1080 IDH1KD tx,IL-1B inflam inh,DT40 TDP1 CPT
CCC1=Nc2cc(C(=O)NCCc3ccc(OC)c(OC)c3)ccc2Sc2ccccc21,-,23µM,-,-,16µM
COc1ccc(NC(=O)C(C)Oc2ccc(/C(C)=N\O)cc2)cc1 (stereo not drawn),0,?,0,0,?
C=CCn1c(SCC(=O)NCc2cccs2)nnc1C1CCCCC1,0,?,0,0,?
CC(C)(CO)NCc1c(OCc2ccc(Cl)cc2)ccc2ccccc12,?,?,?,-106,?
Cc1cccc(C)c1NC(=O)CC(C)c1ccccc1 (stereo not drawn),0,0,0,0,0
COc1cc2c(cc1NC(=O)c1ccccc1-c1ccccc1C(=O)O)-c1ccccc1C2,0,0,0,0,0
COc1cccc2cc(S(=O)(=O)c3ccc(F)c(C)c3)c(=O)oc12,-,0,-,-,0
O=C(NC1CCCCC1)NC1(C(=O)NCCCN2CCOCC2)CCCCC1,0,0,0,0,0
CCc1ccccc1NC(=O)c1cc(S(=O)(=O)NCCc2ccc(OC)c(OC)c2)ccc1F,-,16µM,-,-,21µM
Cc1c(Cl)cccc1NC(=S)N=Nc1c(O)n(CN2CCOCC2)c2ccccc12,0,1.5µM,?,0,5.8µM
CCCN(CCC)CCCNC(=O)c1cn(CC)c2ccc(S(=O)(=O)N3CCc4ccccc4C3)cc2c1=O,0,18.4µM,0,-102.7,20.6µM
CCOC(=O)C1(CCOC)CCN(C/C=C/c2ccccc2OC)CC1,0,10µM,0,0,10µM
CCn1c(=O)[nH]c(=O)c2c(N)c(C(=O)c3cc(F)ccc3F)sc21,0,0,0,0,0
O=c1c(-c2ccc(O)cc2)coc2cc(OC3OC(CO)C(O)C(O)C3O)ccc12 (stereo not drawn),0,0,0,0,0
COC1C(O)C(CO)OC1n1c(Br)nc2c(=O)[nH]c(N)nc21 (stereo not drawn),-,0,-,-,0
COc1cn(CC(=O)Nc2cccc(C)c2)c(CN2CCCCC2)cc1=O,-,0,-,-,0
CCCS(=O)(=O)c1nc(S(=O)(=O)c2ccc(C)cc2)c(N2CCCC(C)C2)s1 (stereo not drawn),0,?,0,0,?
C=CCC(C#Cc1ccc(C)cc1)N(CC)CC (stereo not drawn),0,0,0,0,0
CCc1ccc(NC2=NCC(c3ccccc3)S2)cc1 (stereo not drawn),?,?,?,0,0
Cc1ccc(NC(=O)CSc2nnc(Cn3cnc4ccccc43)o2)c(C)c1,0,0,0,0,0
CC(C)N(C(=O)[C@H]1C[C@H](CC(=O)NCc2ccco2)C(=O)N2CCc3c([nH]c4ccc(Cl)cc34)[C@]12C)C(C)C,?,?,?,0,?
NS(=O)(=O)c1ccc(CCNC(=O)c2ccc[nH]c2=S)cc1,0,0,0,0,0
COc1ccc2nc(Nc3nc(CSc4nc5ccccc5[nH]4)cc(=O)[nH]3)nc(C)c2c1,?,4.1µM,?,-95,4.6µM
Cc1ccc(CCNC(=O)C2CCN(S(=O)(=O)c3ccc4nc5c(c(C(=O)O)c4c3)CCCC5)CC2)cc1,0,0,0,0,0
O=C(CCOc1ccccc1F)N1CCN(c2ccccc2O)CC1,0,16µM,0,0,?
SMILES,HT1080-NT tox,TDP1 cell noCPT,HT1080 IDH1KD tx,IL-1B inflam inh,DT40 TDP1 CPT
Cc1cc(C(=O)N/N=C/c2ccco2)c2ccccc2n1,0,?,0,0,?
Oc1ccc(C(c2nnnn2C2CCCC2)N2CCc3ccccc3C2)cc1 (stereo not drawn),0,21µM,0,0,?
CCN(CC)C(=O)[C@H]1CC(CC(=O)NCCC2=CCCCC2)C(=O)N2CCc3c([nH]c4ccccc34)[C@]12C (stereo partly drawn),0,23µM,0,0,23µM
CCNc1c(NS(=O)(=O)c2ccc(Cl)s2)c(=O)oc2ccccc12,0,0,0,0,0
O=C(Cc1ccc2c(c1)OCCO2)Nc1cc(Cl)ccc1N1CCOCC1,0,?,0,0,16µM
COc1ccc(N(CC(=O)N/N=C(\C)c2ccccc2)S(=O)(=O)c2ccccc2)cc1,0,0,0,0,0
CC1(C(=O)Nc2ccc3[nH]ncc3c2)CCN1C(=O)C/C=C/c1ccccc1 (stereo not drawn),0,18µM,0,0,?
Cc1ccc(NCc2cccn2-c2nnc(N3CCCCCC3)s2)cc1,-,16µM,-,-,?
NC(=O)c1ccc(CSc2nc3ccccc3s2)cc1,0,0,0,0,0
C(=C\c1nccc2c1[nH]c1ccccc12)/c1ccccc1,?,15µM,?,0,?
Cc1oc(-c2ccc(Cl)cc2)nc1CN1CCCC(C(=O)NCCCN2CCOCC2)C1 (stereo not drawn),0,23µM,?,0,0
CCOCCn1c(=O)c2c(nc3n2CC(C)CN3CCc2ccccc2)n(C)c1=O (stereo not drawn),0,?,0,0,26µM
CCOC(=O)c1c(NC(=O)c2ccco2)sc(C(=O)N2CCCC2)c1C,0,?,0,0,?
CCC1COCCS(=O)(=O)N1Cc1ccccc1F (stereo not drawn),0,0,0,0,0
O=C(O)C1=C(C2CCCCC2)C(=O)c2ccccc21,0,0,0,-55.3,0
CCC(Sc1nc2ccccc2c(=O)n1CC1CCCO1)C(=O)NCc1cccnc1 (stereo not drawn),0,0,0,0,0
CCOC(=O)c1sc(NC(=O)c2c(OC)cccc2OC)nc1C,0,0,0,0,0
O=C(NNC(=S)Nc1ccc(Cl)cc1Cl)c1ccc(N2CCOCC2)c([N+](=O)[O-])c1,0,0,0,0,0
O=C(Nc1cccc(C(F)(F)F)c1)c1ccc2nc(-c3ccco3)c(-c3ccco3)nc2c1,0,?,0,0,21µM
COc1cccc(-c2cc(C(=O)NCCCN3CCOCC3)no2)c1,0,0,0,0,0
NC(=O)c1oc2ccccc2c1NC(=O)c1ccc([N+](=O)[O-])o1,1.5µM,0.58µM,2.1µM,-91,0.73µM
COc1ccccc1NC(=O)CN1CCC(c2nc3ccccc3[nH]2)CC1,0,15µM,0,0,?
Cc1ccc(NC(=S)NCc2ccc3c(c2)OCO3)cc1C,0,?,0,-69,0
Cc1ccc2sc(N(CCCN(C)C)C(=O)c3ccc(S(=O)(=O)N4CCc5ccccc5C4)cc3)nc2c1C,21µM,4.1µM,?,-82,4.6µM
COc1ccc(NC(=O)C(c2ccccc2)c2ccccc2)c(OC)c1,0,?,0,0,?
CC(C)c1ccc(NC(=S)Nc2cccc3ccccc23)cc1,0,16µM,0,0,18µM

# Compound activity: PubChem BioAssay, National Center for Advancing Translational Sciences (NCATS)
